Reference: PubChem BioAssay (NCATS)
Several values for one entry are separate records, joined by “and”; a condition that tells them apart may be missing. Equal values may be shown once. A number with no mark means an inactive call. Records with an inconclusive call do not appear. Activity calls are given as the source filed them. Unless noted, the call rests on the fitted dose curve; in most records, active means well fitted curve in the direction sought with a large enough effect; inconclusive means small, poorly fitted or top-dose-only effect, or another doubt; inactive means no such curve, though single readings can be large; an effect the other way counts as inactive or inconclusive. Peptide text beside a SMILES is read from it.

What was measured:
[1] = Cell Viability - Hek293 (AID 427;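 active means compounds whose dose-response curve shows a full or clear partial loss of cell viability, called from curve shape rather than a numeric limit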;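 further: potency means the concentration at half of the fitted maximal effect; cells exposed to compound for 40 hours at 37 °C before reading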); details: qHTS
How it was run: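 Luminescent ATP read-out (CellTiter-Glo, 20 min RT) after 40 hr compound exposure at 37 °C in complete medium. Signal normalized to DMSO (basal) and 100 uM tamoxifen (100% inhibition); concentration-response fitted with the standard Hill equation to give AC50.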

[2] = Cell Viability - HepG2 (AID 433; calls by dose curve;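 further: potency means the concentration at half of the fitted maximal effect; potency for ATP loss meaning cytotoxicity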); details: qHTS
How it was run: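 HepG2 hepatocellular carcinoma cells (1500/well) were treated with compounds for 40 h at 37 °C in complete medium; intracellular ATP was read by CellTiter-Glo luminescence. Data were normalized to DMSO and 100 uM tamoxifen, and AC50 came from Hill fits.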

[3] = Cell Viability - MRC5 (AID 434; calls by dose curve;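 further: potency means the concentration at half of the fitted maximal effect; potency reflects cytotoxicity seen as loss of intracellular ATP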); details: MRC5 lung fibroblast viability, qHTS
How it was run: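 Decrease in intracellular ATP, quantified by luciferase light output, reflects compound toxicity toward MRC5 cells exposed for 40 hr in complete culture medium. Concentration-response curves, scaled between DMSO and 100 uM tamoxifen, gave AC50 values.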

[4] = Cell Viability - SK-N-SH (AID 435; calls by dose curve;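 further: potency means the concentration at half of the fitted maximal effect; compound exposure lasted 40 h at 37 °C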); details: SK-N-SH neuroblastoma cell viability qHTS
How it was run: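 SK-N-SH human neuroblastoma cells (1500/well) were exposed to compounds in complete medium for 40 h at 37 °C, and intracellular ATP was then measured by CellTiter-Glo luminescence. AC50 was taken from Hill fits, normalized to DMSO and 100 uM tamoxifen.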

[5] = Cell Viability - N2a (AID 540); details: N2a mouse neuroblastoma cell viability; at 92.2 µM (top of the series);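 further: plate controls were DMSO alone for no effect and tamoxifen control for full effect; nearly all actives have a fitted effect of over 45% in size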
How it was run: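 In this qHTS cytotoxicity screen, ATP-dependent luciferase luminescence reports viable N2a cells after a 40 hr compound exposure in complete culture medium. Potencies are AC50 values from standard Hill equation fits.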

[6] = Cell Viability - NIH 3T3 (AID 541);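 further: plate controls were DMSO alone for no effect and tamoxifen positive control for full effect; nearly all actives have a fitted effect of over 25% in size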
How it was run: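 In this cytotoxicity screen, acute toxicity is scored as an ATP drop measured by CellTiter-Glo in NIH 3T3 fibroblasts following a 40 hr, 37 °C incubation with compound.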

[7] = Cell Viability - HUV-EC-C (AID 542); further: nearly all actives have a fitted effect of over 35% in size; further: potency means the concentration at half of the fitted maximal effect; on activity change, negative = cytotoxicity: on the % scale 0 is the no-effect control and ±100 the full control effect
How it was run: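 Concentration-dependent ATP loss in HUV-EC-C cells is the measure. Exposure lasts 40 hr at 37 °C; luminescence follows CellTiter-Glo addition, and Hill fits give AC50.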

[8] = Cell Viability - H-4-II-E (AID 543); further: nearly all actives have a fitted effect of over 35% in size; further: potency means the concentration at half of the fitted maximal effect
How it was run: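 AC50 from Hill-modelled qHTS concentration-response curves. H-4-II-E rat hepatoma cells in complete medium, 40 hr exposure at 37 °C, viability by CellTiter-Glo ATP luminescence.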

[9] = Cell Viability - SH-SY5Y (AID 544); details: SH-SY5Y neuroblastoma cell viability; at 92.2 µM (top of the series);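 further: 0% = DMSO alone and -100% = 100 µM tamoxifen; nearly all actives have a fitted effect of over 55% in size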
How it was run: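 Quantitative HTS in SH-SY5Y neuroblastoma cells, 40 hr treatment at 37 °C, ATP content by luciferase luminescence; AC50 from Hill fits.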

[10] = Cell Viability - Renal Proximal Tubule (AID 545);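 further: 0% = DMSO only and -100% = 100 µM tamoxifen; nearly all actives have a fitted effect of over 40% in size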
How it was run: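 Primary rat renal proximal tubule cells (1000/well) were treated with compounds for 40 hr at 37 °C in complete medium. Intracellular ATP was measured by CellTiter-Glo luminescence, and AC50 values came from Hill-equation fits of concentration-response data.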

[11] = Cell Viability - Mesenchymal (AID 546); details: mesenchymal cells viability, qHTS; at 91.7 µM (top of the series);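 further: cells exposed to compound for 40 hours before reading; 0% = DMSO only and -100% = 100 µM tamoxifen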
How it was run: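 In this qHTS cytotoxicity format, glomerulus-derived human mesenchymal kidney cells received compound for 40 hr, then luciferase-based ATP quantitation. Concentration-response data were fitted with the Hill equation.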

[12] = Cellular Toxicity (caspase-3) HepG2 (AID 654);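 further: cells exposed to compound for 16 hours before reading; 0% = DMSO alone and 100% = caspase signal from 100 µM tamoxifen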
How it was run: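 Concentration-response AC50 values reflect caspase-3/7 induction in HepG2 cells after 16 hours of compound exposure, quantified by luminescence from liberated aminoluciferin and referenced to 100 uM tamoxifen as full stimulation.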

[13] = molecular target: Mitogen-activated protein kinase 10 (Mus musculus) (UniProt Q61831); test: JNK3 AlphaScreen Assay (AID 530; active means well fitted curve in either direction with a large enough effect, not every such curve was filed as active;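 further: kinase came from lysate of stimulated human HepG2 cells; signal reports phosphorylation of biotinylated GST-cJun 1-79 at Ser73 with 10 µM ATP; on the % scale 0 is the no-effect control and ±100 the full control effect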)
How it was run: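 Biotinylated GST-cJun(1-79) served as substrate for JNK3 in HepG2 lysates stimulated with IL-1beta and TNF-alpha. ATP was 10 uM final, pH 7.6. Ser73 phosphorylation was quantified by AlphaScreen (680 nm excitation).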

[14] = molecular target: Cytochrome P450 1A2 (Homo sapiens) (UniProt P05177); test: p450-cyp1a2 (AID 410; calls by dose curve;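 further: -100% = full effect of reference inhibitor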)
Cytochrome P450 1A2 (Homo sapiens), sequence (P05177 whole entry, looked up): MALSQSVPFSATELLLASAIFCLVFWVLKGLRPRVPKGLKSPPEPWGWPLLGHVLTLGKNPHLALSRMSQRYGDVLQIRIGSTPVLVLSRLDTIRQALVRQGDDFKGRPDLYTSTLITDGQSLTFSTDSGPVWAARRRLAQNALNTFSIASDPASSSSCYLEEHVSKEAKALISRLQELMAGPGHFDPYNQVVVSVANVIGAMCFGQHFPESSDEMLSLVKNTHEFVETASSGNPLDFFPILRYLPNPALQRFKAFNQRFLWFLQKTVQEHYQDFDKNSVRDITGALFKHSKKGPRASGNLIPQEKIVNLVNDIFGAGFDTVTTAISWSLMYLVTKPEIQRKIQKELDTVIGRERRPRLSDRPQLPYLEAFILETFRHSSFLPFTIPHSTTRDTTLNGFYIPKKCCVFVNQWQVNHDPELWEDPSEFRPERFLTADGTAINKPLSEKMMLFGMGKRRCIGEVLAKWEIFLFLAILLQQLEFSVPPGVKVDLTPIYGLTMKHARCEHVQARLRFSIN
How it was run: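 Read-out is luminescence from luciferin produced by CYP1A2 demethylation of Luciferin-ME (100uM, at Km). Detection reagent stopped the 60 min NADPH-dependent reaction; signals were normalized to 57 uM furafylline.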

[15] = Stat Signaling Pathway (AID 446; active means well fitted curve in either direction with a large enough effect, not every such curve was filed as active;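 further: ME-180 cervical cancer cells given 40 pM IL-6 alongside compound; SIE-controlled beta-lactamase reporter measured as 460/530 nm FRET emission ratio; on the % scale 0 is the no-effect control and ±100 the full control effect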)
How it was run: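 Compound effects on IL-6-induced STAT reporter activity were measured in ME-180 cells. After overnight culture, cells were co-treated with 40 pM IL-6 for 5 hrs before beta-lactamase substrate loading at room temperature.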

[16] = molecular target: Glucocorticoid receptor (Homo sapiens) (UniProt P04150); test: GR-GFP Redistribution (AID 450;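 active means compounds whose dose series gives a full or clear partial fitted curve of increased nuclear translocation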; further: potency means the concentration at half of the fitted maximal effect); details: U2OS GR-GFP nuclear translocation, laser cytometry, 2 h
Glucocorticoid receptor (Homo sapiens), sequence (P04150 whole entry, looked up, the tested form may be a part): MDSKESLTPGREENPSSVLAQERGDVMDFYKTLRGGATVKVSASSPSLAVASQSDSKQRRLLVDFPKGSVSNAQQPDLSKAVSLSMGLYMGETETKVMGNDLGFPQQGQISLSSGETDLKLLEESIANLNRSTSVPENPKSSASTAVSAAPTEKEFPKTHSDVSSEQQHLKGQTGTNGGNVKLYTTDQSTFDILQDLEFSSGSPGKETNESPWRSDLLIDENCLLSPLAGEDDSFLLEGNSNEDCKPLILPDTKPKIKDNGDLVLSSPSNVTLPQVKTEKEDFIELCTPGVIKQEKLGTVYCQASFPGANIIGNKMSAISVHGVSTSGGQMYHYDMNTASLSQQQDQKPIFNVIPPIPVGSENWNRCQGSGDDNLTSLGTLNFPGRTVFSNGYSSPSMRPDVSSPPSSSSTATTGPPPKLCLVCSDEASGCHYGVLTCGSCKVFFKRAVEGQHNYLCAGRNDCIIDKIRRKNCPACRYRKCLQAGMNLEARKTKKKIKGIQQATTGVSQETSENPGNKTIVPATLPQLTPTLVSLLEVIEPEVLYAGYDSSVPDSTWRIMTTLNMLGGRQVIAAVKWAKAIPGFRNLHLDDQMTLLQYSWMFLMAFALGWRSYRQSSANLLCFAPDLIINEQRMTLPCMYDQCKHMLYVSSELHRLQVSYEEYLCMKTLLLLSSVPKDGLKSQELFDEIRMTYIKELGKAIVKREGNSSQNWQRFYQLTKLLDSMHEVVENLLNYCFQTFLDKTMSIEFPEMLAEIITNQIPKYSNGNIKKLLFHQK

[17] = molecular target: Glucocorticoid receptor (Homo sapiens) (UniProt P04150); test: GR-EFC Redistribution (AID 451; calls by dose curve; further: potency means the concentration at half of the fitted maximal effect); details: CHO-K1 GR-EFC translocation, beta-gal luminescence, 2 h
How it was run: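 CHO-K1 cells stably expressing nuclear-localized β-gal enzyme acceptor and GR fused C-terminally to the enzyme donor fragment; ligand-driven nuclear translocation restores β-gal by complementation. Compounds titrated up to 46 uM final, 2 h at 37 °C; luminescence read.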

[18] = molecular target: 3',5'-cyclic-AMP phosphodiesterase 4B (Homo sapiens) (UniProt Q07343); test: qHTS Assay for Inhibitors of PDE-IV (AID 607; active means well fitted activation curve with a large enough effect in the main read-out, with a control signal flat, not every such curve was filed as active; further: % of control where 0% means no effect)
3',5'-cyclic-AMP phosphodiesterase 4B (Homo sapiens), sequence (Q07343 whole entry, looked up): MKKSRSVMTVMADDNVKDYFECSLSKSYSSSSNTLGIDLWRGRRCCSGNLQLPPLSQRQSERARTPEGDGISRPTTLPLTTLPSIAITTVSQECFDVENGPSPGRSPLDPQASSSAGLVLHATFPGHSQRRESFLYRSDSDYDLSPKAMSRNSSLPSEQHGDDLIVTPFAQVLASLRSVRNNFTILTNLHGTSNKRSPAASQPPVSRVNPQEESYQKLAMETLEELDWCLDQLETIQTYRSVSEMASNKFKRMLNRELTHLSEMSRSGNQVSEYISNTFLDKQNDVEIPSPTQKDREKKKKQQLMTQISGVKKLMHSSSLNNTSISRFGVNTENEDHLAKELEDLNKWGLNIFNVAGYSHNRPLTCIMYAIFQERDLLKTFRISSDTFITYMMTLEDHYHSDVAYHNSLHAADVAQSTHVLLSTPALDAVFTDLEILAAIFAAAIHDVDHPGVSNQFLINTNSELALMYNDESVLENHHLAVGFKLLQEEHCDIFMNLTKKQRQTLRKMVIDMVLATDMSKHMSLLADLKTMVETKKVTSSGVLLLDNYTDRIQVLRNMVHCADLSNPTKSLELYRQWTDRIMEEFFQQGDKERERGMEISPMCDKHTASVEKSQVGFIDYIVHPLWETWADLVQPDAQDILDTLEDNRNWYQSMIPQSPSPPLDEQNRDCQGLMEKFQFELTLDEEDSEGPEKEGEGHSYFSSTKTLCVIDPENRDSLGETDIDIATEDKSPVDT
How it was run: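 ACTOne HEK293 cells carry a modified cAMP-gated CNG channel and express endogenous PDE4; plated 1000 cells/well, compounds up to 22.9 uM final. Membrane-potential dye fluorescence (ex 535/em 590) was read; parental cells received 10 uM forskolin + 100 uM RO 20-1724.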

SMILES | Potency [1] [µM] | Potency [2] | Potency [3] [µM] | Potency [4] [µM] | activity change, negative = cytotoxicity [5] | outcome [6] | Potency [7] | Potency [8] | viability change, negative = cytotoxic [9] | outcome [10] | activity change, negative = cytotoxicity [11] | outcome [12] | outcome [13] | Potency [14] | outcome [15] | Potency [16] | Potency [17] | outcome [18]
CCCCC/C=C\C/C=C\CCCCCCCC(=O)O | > 92 | > 92 µM | > 92 | > 92 | -28.9% | inactive | inactive | inactive | 0.00595% | inactive | 8.92% | inactive |  |  |  |  |  | 
O=S(=O)(O)O | > 92 | > 92 µM | > 92 | > 92 | -3.09% and 7.28% | inactive | inactive | inactive | 2.52% and 9.94% | inactive | -5.83% and 4.47% | inactive | inactive |  |  |  |  | 
CC1=C2[C@@H]([C@H](C)CC[C@H]2/C=C(\C)C(=O)O)[C@H](O)C1 | > 92 | > 92 µM | > 92 | > 92 | 6.2% | inactive | inactive | inactive | -4.63% | inactive | 8.87% | inactive | inactive |  |  |  |  | 
CC(C)N=c1cc2n(-c3ccc(Cl)cc3)c3ccccc3nc-2cc1Nc1ccc(Cl)cc1 |  |  |  |  |  |  |  |  |  |  |  |  |  | inactive | inactive | > 20.6 µM | > 20.6 µM | inactive
COC(=O)C1=C(C)NC(C)=C(C(=O)OCCCN2CCC(c3ccccc3)(c3ccccc3)CC2)[C@H]1c1cccc([N+](=O)[O-])c1 |  |  |  |  |  |  |  |  |  |  |  |  | inactive |  |  | > 46 µM | > 46 µM | inactive
CC(Cc1ccc(O)c(O)c1)C(C)Cc1ccc(O)c(O)c1 (stereo not given) |  |  |  |  |  |  |  |  |  |  |  |  |  |  | inactive | > 20.6 µM |  | 
O=CCCCC=O | > 92 | > 92 µM | > 92 |  |  |  | inactive |  |  | inactive | -29.7% |  | inactive |  |  |  |  | 
CC(O)CO (stereo not given) | > 92 | > 92 µM | > 92 | > 92 | -4.29% and -9.5% | inactive | inactive | inactive | -13.2% and -4.54% | inactive | 1.55% and 7.01% | inactive | inactive |  |  |  |  | 
IC(I)I | > 92 | > 92 µM | > 92 | > 92 | -10.4% | inactive | inactive | inactive | -2.58% | inactive | 5.44% | inactive | inactive |  |  |  |  | 
CC(C)(C)NC(=O)[C@@H]1C[C@@H]2CCCC[C@@H]2CN1C[C@@H](O)[C@H](Cc1ccccc1)NC(=O)[C@H](CC(N)=O)NC(=O)c1ccc2ccccc2n1 |  | 65.4 µM (active) |  |  |  | inactive | 50.1 µM (active) | 50.1 µM (active) | -93.9% (active) |  | -97.1% (active) |  | inactive |  |  |  |  | 
Nc1ccn([C@H]2CS[C@@H](CO)O2)c(=O)n1 | > 92 | > 92 µM | > 92 | > 92 | -5.31% | inactive | inactive | inactive | 1.14% | inactive | 7.61% | inactive | inactive |  |  |  |  | 
CC(=O)N[C@@H](CC(=O)O)C(=O)N[C@@H](CCC(=O)O)C(=O)O (Ac-Asp-Glu-OH) |  |  |  |  |  |  |  |  |  |  |  |  | inactive | inactive | inactive | > 20.6 µM and > 46 µM | > 20.6 µM and > 46 µM | inactive
CC(C)=O | > 92 | > 92 µM | > 92 | > 92 | -2.26% | inactive | inactive | inactive | -5.22% | inactive | -1.45% | inactive | inactive |  |  |  |  | 
Cc1ccccc1 | > 92 | > 92 µM | > 92 | > 92 | 5.04% and 4.17% | inactive | inactive | inactive | -8.19% and -6.58% | inactive | 6.68% and 3.68% | inactive | inactive |  |  |  |  | 
CCOC(C)=O | > 92 | > 92 µM | > 92 | > 92 | 9.44% | inactive | inactive | inactive | -3.69% | inactive | 10.1% | inactive | inactive |  |  |  |  | 
CCCCCCCC(=O)O | > 92 | > 92 µM | > 92 | > 92 | -0.485% and -3.97% | inactive | inactive | inactive | 0.495% and -6.94% | inactive | 4.9% and 1.62% | inactive | inactive |  |  |  |  | 
